# Laboratory results reported in PubChem BioAssay (NCATS).
# Inconclusive results are not listed. A number with no mark means an inactive call. Activity calls are given as the source filed them. The call rests on the fitted dose curve; in most records, active means well fitted inhibition curve with a large enough effect; inconclusive means small, poorly fitted or top-dose-only effect; inactive means flat fitted curve, though single readings scatter.
# Tested on: HEK293
# Assay: Cytotoxic Profiling of Annotated Libraries Using Quantitative High-Throughput Screening (AID 1296008); further: nearly all actives have a fitted effect of over 60% in size
# Details: Five cell lines viability, CellTiter-Glo ATP luminescence, 48-72 h; max response: stronger effect = lower value
# How it was run: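 Compounds were pin-transferred onto cells and incubated 48 or 72 hr at 37 degree Celsius, 95% humidity. CellTiter-Glo was added, plates sat 10 min at room temperature, then ATP-coupled luminescence was imaged as the viability read-out.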
# On the % scale 0 is the no-effect control and ±100 the full control effect; potency means the concentration at half of the fitted maximal effect.
Structure (SMILES),Potency,max response [%]
CC(C)[C@@](C)(O)[C@@H]1CN(c2nc(-c3[nH]nc4ncccc34)c(F)cc2Cl)CCN1,13 µM (active),–
CCC1C(=O)OC23C=C[C@@H]4C(C(=O)O)=CO[C@H](O[C@@H]12)[C@@H]43 (stereo not given in full),–,-24.7
C=CC(=O)Nc1cccc(Nc2nc(Nc3ccc(N4CCN(C(C)=O)CC4)cc3OC)ncc2C(F)(F)F)c1,6.51 µM (active),–
COc1cc2ncnc(Nc3ccc(F)c(Cl)c3)c2cc1NC(=O)/C=C/CN1CCCCC1,7.31 µM (active),–
O=C(c1cc2c(cc1F)OC(c1ccc(F)cc1)(c1ccc(Cl)cc1Cl)O2)N1CCOCC1 (stereo not given),11.6 µM (active),–
C=C(C)C(=O)O[C@H]1C[C@@](C)(O)C(=O)CC(O)/C(C)=C\[C@H]2OC(=O)C(=C)[C@H]12 (stereo not given in full),5.08 µM (active),–
COC(=O)N1CCC(n2ncc3c(N4CCOCC4)nc(-c4ccc(NC(=O)Nc5ccc(CO)cc5)cc4)nc32)CC1,0.058 µM (active),–
CNC(C)C(=O)NC(C(=O)N1CCCC1c1nc(C(=O)c2ccc(F)cc2)cs1)C1CCCCC1 (stereo not given),14.6 µM (active),–
CC(=O)c1cc(C(=O)N[C@@H](C)Cn2ccc(-c3ccc(C#N)c(Cl)c3)n2)[nH]n1,23.1 µM (active),–
COC(=O)C1=CO[C@@H](O[C@@H]2O[C@H](CO)[C@@H](O)[C@H](O)[C@H]2O)[C@@H]2C(COC(C)=O)=C[C@H](O)[C@H]12,–,-2.65
